10 compounds from PubChem BioAssay (NCATS) can be followed below.

Several values for one entry are separate records, joined by “and”; a condition that tells them apart may be missing. Equal values may be shown once. Inconclusive results are not listed. Activity calls are given as the source filed them. Unless noted, calls follow the shape of the dose curve; as a rule, active = well fitted curve in the direction sought with a large enough effect; inconclusive = small, poorly fitted or top-dose-only effect, or another doubt; inactive = no such curve, though single readings can be large; an effect the other way counts as inactive or inconclusive.

The target of assay [1] is Retinoic acid receptor RXR-alpha (Homo sapiens) (UniProt P19793). Kind of assay: qHTS assay for small molecule antagonists of retinoid X receptor alpha signaling (AID 588546; active = well fitted inhibition curve with a large enough effect in the signal ratio, with a control signal flat, not every such curve was filed as active; the % refers to the signal ratio;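 also: cells stimulated with 9-cis-retinoic acid as agonist; % is scaled to controls: 0 for no effect and ±100 for the full control effect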). As to conditions: HEK293T RXRa-UAS-bla, beta-lactamase ratio, antagonist mode. Put shortly:
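Beta-lactamase reporter inhibition, read as CCF4 fluorescence ratio (ex 405, em 460/530 nm) after 2 h at RT. HEK293T UAS-bla cells, 2500/well, were stimulated with 9-cis-RA at 500 or 100 nM final alongside test compound for 18 h at 37 C.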
(In general: qHTS replaces the single test concentration by a dilution series.)

For assay [2], the target named is Thyroid hormone receptor beta (Homo sapiens) (UniProt P10828). The assay can be described thus: qHTS assay for small molecule antagonists of thyroid hormone receptor beta signaling (AID 588547; active = well fitted inhibition curve with a large enough effect in the signal ratio, with a control signal flat, not every such curve was filed as active; the % refers to the signal ratio;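 also: cells stimulated with 0.4 nM T3 agonist during compound exposure; % is scaled to controls: 0 for no effect and ±100 for the full control effect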). As to conditions: TR-UAS-bla HEK293, beta-lactamase ratio, antagonist mode, 18 h. In outline: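 Inhibition of T3-driven (0.4nM final) beta-lactamase reporter activity was measured over 0.59 nM to 92 uM compound after 18 h at 37 C. The cells were GripTite HEK293 TR-UAS-bla in charcoal/dextran-stripped serum, with CCF4 ratio read-out and IC50 from Hill fits.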
Chain of Thyroid hormone receptor beta (Homo sapiens) (P10828 whole entry, looked up): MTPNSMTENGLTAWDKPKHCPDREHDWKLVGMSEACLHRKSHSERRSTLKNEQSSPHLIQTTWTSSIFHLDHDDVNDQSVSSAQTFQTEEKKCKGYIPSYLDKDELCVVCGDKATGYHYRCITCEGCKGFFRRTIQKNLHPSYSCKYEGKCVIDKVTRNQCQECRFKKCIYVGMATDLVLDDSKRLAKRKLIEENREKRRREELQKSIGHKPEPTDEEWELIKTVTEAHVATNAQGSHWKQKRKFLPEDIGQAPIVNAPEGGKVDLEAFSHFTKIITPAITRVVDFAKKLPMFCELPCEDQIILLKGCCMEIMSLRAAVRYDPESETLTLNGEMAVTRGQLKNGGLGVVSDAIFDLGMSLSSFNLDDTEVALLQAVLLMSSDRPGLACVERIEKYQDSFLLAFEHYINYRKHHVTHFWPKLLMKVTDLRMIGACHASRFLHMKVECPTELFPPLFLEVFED

Assay [3] concerns the target Luciferin 4-monooxygenase (Photinus pyralis) (UniProt P08659). Kind of assay: Biochemical firefly luciferase enzyme assay for NPC (AID 624030).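 Also: purified P. pyralis luciferase at 10 nM with luciferin and ATP substrate; 0% = DMSO and -100% = full luciferase inhibition by PTC124 control; nearly all actives have a fitted effect of over 70% in size.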 Put shortly: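 Direct inhibition of firefly luciferase enzyme (10 nM final, 50 mM Tris Acetate) assessed by luminescence within 5 minutes. Percent activity scaled between DMSO and PTC124 positive control, with concentration-effect curves classified by fit quality and response.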

The nature of assay [4]: S16 Schwann cell viability assay (CellTiter-Glo assay) (AID 624031). Also: nearly all actives have a fitted effect of over 70% in size. Also: potency is read from the fitted curve at half-maximal effect. In outline:
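Following overnight culture in 10% FBS DMEM, parental S16 rat Schwann cells are dosed for 24 h at 37 °C. Viability is read as CellTiter-Glo luminescence and expressed as % activity relative to DMSO (0%) and no-cell wells.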
(ATP-based viability assays read luminescence as a measure of living cells.)

In assay [5] the target is Glutaminase kidney isoform, mitochondrial (Homo sapiens) (UniProt O94925). Kind of assay: qHTS for Inhibitors of Glutaminase (GLS): LOPAC Validation (AID 624146).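 Also: glutamate product detected by oxidase and peroxidase coupled Amplex red fluorescence gain; % is scaled to controls: 0 for no effect and ±100 for the full control effect; nearly all actives have a fitted effect of over 60% in size.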 In outline: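 Assay buffer: 45 mM KH2PO4 pH 8.2, 0.02% Tween-20. hKGA acts on L-glutamine (1 mM solution added); product glutamate is reported by an oxidase/peroxidase Amplex Red coupling, with fluorescence taken at baseline and 30 min.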
Chain of Glutaminase kidney isoform, mitochondrial (Homo sapiens) (O94925 whole entry, looked up, canonical isoform): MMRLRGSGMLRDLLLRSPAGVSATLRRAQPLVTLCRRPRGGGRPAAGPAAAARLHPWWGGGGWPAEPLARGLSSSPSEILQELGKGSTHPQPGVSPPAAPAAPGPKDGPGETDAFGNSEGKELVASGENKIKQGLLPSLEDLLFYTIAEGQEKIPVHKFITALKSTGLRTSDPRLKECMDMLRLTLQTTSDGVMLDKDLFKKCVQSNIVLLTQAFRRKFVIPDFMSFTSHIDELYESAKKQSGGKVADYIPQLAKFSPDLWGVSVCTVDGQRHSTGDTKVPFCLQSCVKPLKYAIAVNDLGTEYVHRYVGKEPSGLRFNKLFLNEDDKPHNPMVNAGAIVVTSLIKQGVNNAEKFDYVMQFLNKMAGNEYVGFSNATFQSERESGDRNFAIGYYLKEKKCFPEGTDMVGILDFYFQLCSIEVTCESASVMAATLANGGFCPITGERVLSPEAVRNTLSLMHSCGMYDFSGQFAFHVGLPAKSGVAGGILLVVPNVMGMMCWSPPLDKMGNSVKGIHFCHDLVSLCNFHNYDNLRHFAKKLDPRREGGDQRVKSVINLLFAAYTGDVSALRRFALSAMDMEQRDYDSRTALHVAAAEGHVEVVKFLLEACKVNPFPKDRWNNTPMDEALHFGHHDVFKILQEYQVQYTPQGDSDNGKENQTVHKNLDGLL

Assay [6] in a line: qHTS of Trypanosoma Brucei Inhibitors: LOPAC Validation (AID 624147). Also: 0% is about no effect. Put shortly:
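Glycolytic pyruvate kinase of T. brucei was incubated with substrate, test compound and 130 uM ADP for 45 minutes at room temperature. Luminescent Kinase-Glo Plus signal was measured after 10 minutes.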

For assay [7], the target named is Glucagon-like peptide 1 receptor (Homo sapiens) (UniProt P43220). The assay can be described thus: qHTS of GLP-1 Receptor Agonists: LOPAC Validation (AID 624148).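 Also: luminescence from a luciferase reporter switched on by cAMP; 0% is about no effect; higher luminescence signal means agonism.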 In outline: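 Agonism scored as increased luciferase luminescence driven by cAMP in HEK293 clones carrying GLP-1R. Cells settled 12 hours, received compound for 4-6 hr at 37 deg C, 5% CO2, and were read after 12 min detection reagent at RT.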
Chain of Glucagon-like peptide 1 receptor (Homo sapiens) (P43220 whole entry, looked up): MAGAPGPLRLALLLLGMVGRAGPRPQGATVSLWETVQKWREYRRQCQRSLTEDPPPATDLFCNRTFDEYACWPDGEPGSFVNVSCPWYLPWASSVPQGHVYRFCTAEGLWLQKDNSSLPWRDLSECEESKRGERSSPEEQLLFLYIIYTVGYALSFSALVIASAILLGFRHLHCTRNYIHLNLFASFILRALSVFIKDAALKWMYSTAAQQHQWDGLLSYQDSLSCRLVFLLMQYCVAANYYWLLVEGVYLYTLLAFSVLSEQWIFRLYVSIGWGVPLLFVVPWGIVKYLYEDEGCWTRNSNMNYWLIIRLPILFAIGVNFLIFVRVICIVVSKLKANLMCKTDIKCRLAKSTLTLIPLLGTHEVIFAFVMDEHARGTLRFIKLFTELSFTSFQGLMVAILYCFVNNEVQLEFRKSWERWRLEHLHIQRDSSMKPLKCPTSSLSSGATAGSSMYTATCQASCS

The nature of assay [8]: qHTS of Nrf2 Activators: LOPAC Validation (AID 624149). Also: 0% is about no effect. In outline:
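Cells (AREc32_Fluc) are plated at 1000 per well in OPTI-MEM containing 5% FBS and left overnight. Compounds are pinned in and incubated 24 hr at 37 deg C, and firefly luciferase is detected with Steady-Glo.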

Assay [9] can be described thus: HTS Assay for Allosteric Antagonists of the Human D2 Dopamine Receptor: Hit Validation in HTRF (AID 624455). Also: potency is read from the fitted curve at half-maximal effect.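 Also: stable D1 dopamine receptor cell line scored for blocking the D1 response.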 Put shortly:
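Inhibition of the D1-mediated response is measured by HTRF in cells that stably express the D1 dopamine receptor. Compounds reaching this step are hits from calcium-flux antagonism testing at EC80 dopamine in inducible Hek293 Trex D2 cells.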
In general terms: TR-FRET usually uses a lanthanide donor and a delayed reading to cut background.

A short description of assay [10]: qHTS assay for small molecule agonists of the antioxidant response element (ARE) signaling pathway (AID 651741; active = well fitted activation curve with a large enough effect in the signal ratio; the % refers to the signal ratio; also: potency is read from the fitted curve at half-maximal effect; as to activation: % of control where 0% means no effect). In outline:
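Beta-lactamase reporter under ARE control in HepG2 cells, 2,000 per well, was induced by 16 h compound treatment at 37 C. Read-out was fluorescence from LiveBLAzer B/G FRET substrate after 2 h at room temperature.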

Assay [11] is described as follows: S16 Schwann cell PMP22 intronic element firefly luciferase assay (AID 624032). Also: nearly all actives have a fitted effect of over 30% in size. Also: potency is read from the fitted curve at half-maximal effect. In outline:
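Luciferase reporter of PMP22 intronic-element expression in stably transfected S16 rat Schwann cells, read by ONE-Glo luminescence after 24 h compound exposure at 37 C. Activity scaled between DMSO (0%) and positive-control PTC124; concentration-effect curves quality-classified.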

A short description of assay [12]: S16 Schwann cell PMP22 intronic element beta-lactamase assay (AID 624044; calls by dose curve;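 also: 0% = DMSO and -100% = potassium clavulanate positive control; nearly all actives have a fitted effect of over 15% in size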). Put shortly: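 Beta-lactamase reporter under a PMP22 intronic regulatory element in stable S16 rat Schwann cells; 24 h compound exposure. 460 nm blue signal normalized between DMSO (0%) and potassium clavulanate, with 535 nm FRET tracking viability; curves classed by r2 and response.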
Assay [13] in a line: Cytotoxicity counterscreen for NFkB agonists and antagonists (AID 624476). Also: % is scaled to controls: 0 for no effect and ±100 for the full control effect.
The nature of assay [14]: qHTS Assay for Identification of Small Molecule Agonists for NFkB Signaling Pathway. (AID 624478).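 Also: compounds tested together with TNF alpha at its EC50 of 10 pM; 0% is about no effect.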 Put shortly: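 Activators were sought in reporter cells stimulated at the TNF alpha EC50 (10 pM final). Compound and cytokine were co-incubated 5 hours at 37 C before beta-lactamase substrate detection by dual-emission fluorescence.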
The nature of assay [15]: qHTS Assay for Identification of Small Molecule Antagonists for NFkB Signaling Pathway. (AID 624479; calls by dose curve; also: % is scaled to controls: 0 for no effect and ±100 for the full control effect).
Assay [16] in a line: Cell Proliferation Assay against the TMD8 Cell Line (AID 651645).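 Also: cells exposed to compound for 48 h before reading.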 As to conditions: TMD8 DLBCL cell line proliferation/viability; at 46.1 µM (top of the series) unless noted. Put shortly: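 TMD8 ABC DLBCL cells, 500 per well in phenol red-free RPMI with 5% FBS, were treated with compound by pin transfer and incubated 48 hours at 37C, 5% CO2. Viability was read by CellTiter-Glo luminescence, normalised to DMSO (100%) and 9.2 uM bortezomib (0%).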

Assay [17] can be described thus: Cell Proliferation Assay against the HBL1 Cell Line (AID 651646).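 Also: cells exposed to compound for 48 h before reading.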 As to conditions: HBL1 DLBCL cells; at 46.1 µM (top of the series) unless noted. Put shortly: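 CellTiter-Glo luminescence after 48 h compound exposure at 37C gives percent activity, with DMSO as 100% and 9.2 uM bortezomib final as 0%. Cells: 500 log-phase HBL1 per well, RPMI plus 5% FBS.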
Assay [18] in a line: Cell Proliferation Assay against the TMD8 Cell Line (Caspase readout at 16 hrs) (AID 651712). In outline:
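Caspase-Glo luminescence measured apoptosis after a 16 h, 37 C compound exposure of TMD8 cells (500 cells/well, 5% FBS RPMI). DMSO set 0% and bortezomib at 9.2 uM final set 100% activity.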

A short description of assay [19]: Cell Proliferation Assay against the TMD8 Cell Line (Caspase readout at 8 hrs) (AID 651713).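 Also: 0% = DMSO and 100% = 9.2 µM bortezomib caspase signal.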 In outline:
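Caspase 3/7 activation in ABC DLBCL TMD8 cells is measured by luminescence after an 8 h compound exposure at 37C. Relative light units are scaled between DMSO (0%) and 9.2 uM final bortezomib (100%).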

In assay [20] the target is Voltage-gated inwardly rectifying potassium channel KCNH2 (Homo sapiens) (UniProt Q12809). The assay can be described thus: qHTS Assay for Small Molecule Inhibitors of the Human hERG Channel Activity (AID 588834).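 Also: top concentration of the series differs between compounds; % is scaled to controls: 0 for no effect and ±100 for the full control effect; lower thallium flux fluorescence means stronger hERG block; nearly all actives have a fitted effect of over 50% in size.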 Put shortly: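 In hERG-transduced U2OS cells, dye-loaded for 1 hr at room temperature in dark, test compounds incubated 10 min at 37 °C before thallium stimulation. AC50 values derived by Hill modelling of concentration-response.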
Chain of Voltage-gated inwardly rectifying potassium channel KCNH2 (Homo sapiens) (Q12809 whole entry, looked up): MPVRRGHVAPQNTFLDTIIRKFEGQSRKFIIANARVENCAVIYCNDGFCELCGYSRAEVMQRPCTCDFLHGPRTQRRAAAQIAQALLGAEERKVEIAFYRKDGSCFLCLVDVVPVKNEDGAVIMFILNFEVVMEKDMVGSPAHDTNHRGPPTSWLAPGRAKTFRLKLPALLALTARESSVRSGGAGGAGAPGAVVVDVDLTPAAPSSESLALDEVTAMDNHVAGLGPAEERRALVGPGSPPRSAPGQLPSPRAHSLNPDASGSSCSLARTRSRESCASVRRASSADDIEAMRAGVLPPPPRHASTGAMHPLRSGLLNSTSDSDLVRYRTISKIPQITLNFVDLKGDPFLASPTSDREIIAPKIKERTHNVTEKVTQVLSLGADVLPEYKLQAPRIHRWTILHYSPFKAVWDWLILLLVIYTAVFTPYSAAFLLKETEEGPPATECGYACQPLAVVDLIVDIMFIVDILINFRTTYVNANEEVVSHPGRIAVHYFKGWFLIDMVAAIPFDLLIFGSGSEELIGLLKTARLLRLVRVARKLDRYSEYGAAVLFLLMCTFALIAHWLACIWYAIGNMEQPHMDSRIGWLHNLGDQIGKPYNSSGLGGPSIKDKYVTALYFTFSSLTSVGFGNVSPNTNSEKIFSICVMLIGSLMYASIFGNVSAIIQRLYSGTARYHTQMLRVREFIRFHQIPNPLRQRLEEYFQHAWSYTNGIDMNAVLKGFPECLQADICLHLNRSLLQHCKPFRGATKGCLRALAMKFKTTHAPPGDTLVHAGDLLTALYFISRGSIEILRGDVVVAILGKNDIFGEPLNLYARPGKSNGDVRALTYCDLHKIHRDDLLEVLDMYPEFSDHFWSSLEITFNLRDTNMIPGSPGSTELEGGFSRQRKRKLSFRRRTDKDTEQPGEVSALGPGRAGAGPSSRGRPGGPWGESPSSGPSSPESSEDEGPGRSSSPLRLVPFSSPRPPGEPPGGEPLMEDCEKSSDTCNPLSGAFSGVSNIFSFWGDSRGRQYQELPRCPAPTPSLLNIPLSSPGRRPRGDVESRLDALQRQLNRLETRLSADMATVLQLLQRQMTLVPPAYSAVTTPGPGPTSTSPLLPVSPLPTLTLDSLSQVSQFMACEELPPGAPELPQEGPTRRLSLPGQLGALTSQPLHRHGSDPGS

Chain of Luciferin 4-monooxygenase (Photinus pyralis) (P08659 whole entry, looked up): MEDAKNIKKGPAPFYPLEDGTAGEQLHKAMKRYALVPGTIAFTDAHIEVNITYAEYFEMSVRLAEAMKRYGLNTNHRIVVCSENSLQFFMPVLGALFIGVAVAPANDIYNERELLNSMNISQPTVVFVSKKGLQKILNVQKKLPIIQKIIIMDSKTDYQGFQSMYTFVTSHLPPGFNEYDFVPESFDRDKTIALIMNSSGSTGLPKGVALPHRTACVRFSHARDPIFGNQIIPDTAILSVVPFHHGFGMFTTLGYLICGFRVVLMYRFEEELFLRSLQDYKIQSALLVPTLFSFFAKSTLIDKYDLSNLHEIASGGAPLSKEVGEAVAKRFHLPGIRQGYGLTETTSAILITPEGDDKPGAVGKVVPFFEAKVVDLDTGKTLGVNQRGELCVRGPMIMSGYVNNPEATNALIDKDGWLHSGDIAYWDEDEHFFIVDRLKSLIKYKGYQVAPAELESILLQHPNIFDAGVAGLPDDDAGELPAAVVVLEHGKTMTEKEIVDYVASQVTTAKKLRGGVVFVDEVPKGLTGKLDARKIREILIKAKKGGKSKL
Chain of Retinoic acid receptor RXR-alpha (Homo sapiens) (P19793 whole entry, looked up): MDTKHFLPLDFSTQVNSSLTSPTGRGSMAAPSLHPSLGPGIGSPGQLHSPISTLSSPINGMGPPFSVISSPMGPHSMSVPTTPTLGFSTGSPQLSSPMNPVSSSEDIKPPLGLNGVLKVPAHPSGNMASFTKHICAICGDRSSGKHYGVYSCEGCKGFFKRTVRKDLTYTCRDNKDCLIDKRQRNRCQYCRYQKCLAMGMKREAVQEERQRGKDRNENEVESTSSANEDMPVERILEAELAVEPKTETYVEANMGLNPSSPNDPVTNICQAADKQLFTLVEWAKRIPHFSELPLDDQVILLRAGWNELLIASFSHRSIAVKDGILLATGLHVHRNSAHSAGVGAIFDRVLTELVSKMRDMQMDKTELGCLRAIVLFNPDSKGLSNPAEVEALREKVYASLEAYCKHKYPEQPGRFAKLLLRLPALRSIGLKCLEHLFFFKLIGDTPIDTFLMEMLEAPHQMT

For `Cc1[nH]c(=O)c(C#N)cc1-c1ccncc1`, in [1], the max response was -8.79% (inactive). For the same compound, in [2], the activity change % (negative = inhibition) is -2.81% (inactive). Besides, the Potency result in assay [3], in [4], in assay [9] and in [10] was “inactive” each time. For the same compound, the call in assay [5], in [6], in assay [7] and in assay [8] was inactive.

On to `CC(=O)Oc1ccccc1C(=O)O`, for which, in assay [1], the max response was 7.17% (inactive) and 4.37% (inactive). The Potency entry in [3], in assay [4], in assay [11], in [9] and in assay [10] was “inactive” each time. Moreover, the compound was called inactive in [12], in [5], in [6], in assay [7] and in assay [8].

As to `CN1CCN(CCCN2c3ccccc3Sc3ccc(C(F)(F)F)cc32)CC1`, the Potency entry in assay [3], in assay [11] and in assay [9] was “inactive” each time. Moreover, in [4], the Potency was 22.8 µM (active). Also, the compound was classed as inactive in [5], in assay [6], in assay [7] and in assay [8].

`N#Cc1ccc(C(c2ccc(C#N)cc2)n2cncn2)cc1`: the Potency result in [3], in assay [4], in [11], in assay [13], in [15] and in assay [18] was “inactive” in each case. Further, the Potency result in assay [19] is “inactive”. For the same compound, the compound was called inactive in [12] and in assay [14]. In assay [16], the viability (% of control) is 71.5%. Moreover, the viability, percent of control in [17] is 110%.

With `NC[C@H](O)c1ccc(O)c(O)c1`, the max response in assay [1] is -6.6% (inactive). Also, the activity change % (negative = inhibition) in [2] was 13.6% (inactive). For the same compound, the Potency entry in assay [3] and in assay [4] was “inactive” each time. In addition, the Potency in [11] was 9.07 µM (active); in assay [9], 0.291 µM (active). Also, the result in assay [12], in [5], in assay [6] and in assay [8] was inactive.

Take `N=c1nc(N2CCCCC2)cc(N)n1O`: the Potency entry in assay [3], in assay [4], in [11] and in assay [9] was “inactive” in each case. Moreover, the compound was called inactive in assay [12], in assay [5], in [6], in assay [7] and in [8].

Regarding `CC(c1cc2ccccc2s1)N(O)C(N)=O` (configuration not stated), the Potency entry in assay [3], in assay [4], in assay [11], in assay [13], in assay [15] and in assay [19] was “inactive” throughout. The compound was called inactive in assay [12] and in assay [14]. The viability (% of control) in assay [16] turned out to be 92.3% [at 92.2 µM]. Besides, in [17], the viability, percent of control is 96.2% [at 92.2 µM].

For `NCCc1ccc(O)c(O)c1`, the Potency entry in assay [3] and in [4] was “inactive” in each case. For the same compound, the Potency in assay [11] was 8.09 µM (active). Moreover, the compound was classed as inactive in [12], in [5], in assay [6] and in assay [8].

As for `Cn1cnc([N+](=O)[O-])c1Sc1ncnc2nc[nH]c12`, in [1], the max response was -8.6% (inactive) and -5.48% (inactive). Besides, the activity change % (negative = inhibition) in [2] is 18.7% (inactive). Further, the Potency entry in [20], in assay [3], in [4] and in [9] was “inactive” each time. Further, the compound was called inactive in [5], in [6], in [7] and in assay [8]. Also, the Potency in assay [10] was 27.3 µM (active) and 37.6 µM (active).

Take `O=NN(CCCl)C(=O)NCCCl`: the max response in assay [1] is 0.269% (inactive). The activity change % (negative = inhibition) in assay [2] is 11.9% (inactive). Also, the Potency entry in [3], in assay [4], in assay [11] and in [9] was “inactive” each time. For the same compound, the result in assay [5], in assay [6], in assay [7] and in assay [8] was inactive.
